Results as given in PubChem BioAssay (NCI).
About 83,000 compounds went through this panel and 20% of them were active in at least one assay; those are over-represented in the sample as a whole.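 Each cell line was grown in a 96-well plate and treated with one concentration of compound for 48 hours. Values below 10 were considered active.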 Unmarked numbers belong to inactive results. Activity calls are given as the source filed them.

Tests used:
Assay in all cases: NCI-60 one-dose screen, 48 h (100 = growth as untreated, 0 = no growth, -100 = all killed)
K-562 leukemia = conditions: 10 µM unless noted
MALME-3M melanoma = conditions: 10 µM unless noted
MDA-MB-231 breast = conditions: 10 µM unless noted
RXF 393 renal = conditions: 10 µM unless noted
SF-268 CNS = conditions: 10 µM unless noted
SF-295 CNS = conditions: 10 µM unless noted
SF-539 CNS = conditions: 10 µM unless noted
UACC-257 melanoma = conditions: 10 µM unless noted
M14 melanoma = conditions: 10 µM unless noted
HCT-15 colon = conditions: 10 µM unless noted
HT29 colon = conditions: 10 µM unless noted
SNB-75 CNS = conditions: 10 µM unless noted
SNB-19 CNS = conditions: 10 µM unless noted
U251 CNS = conditions: 10 µM unless noted
PC-3 prostate = conditions: 10 µM unless noted
SK-MEL-5 melanoma = conditions: 10 µM unless noted
UACC-62 melanoma = conditions: 10 µM unless noted
LOX IMVI melanoma = conditions: 10 µM
SK-MEL-28 melanoma = conditions: 10 µM unless noted
DU-145 prostate = conditions: 10 µM unless noted

| Structure (SMILES) | growth (K-562 leukemia) | growth (MALME-3M melanoma) | growth (MDA-MB-231 breast) | growth (RXF 393 renal) | growth (SF-268 CNS) | growth (SF-295 CNS) | growth (SF-539 CNS) | growth (UACC-257 melanoma) | growth (M14 melanoma) | growth (HCT-15 colon) | growth (HT29 colon) | growth (SNB-75 CNS) | growth (SNB-19 CNS) | growth (U251 CNS) | growth (PC-3 prostate) | growth (SK-MEL-5 melanoma) | growth (UACC-62 melanoma) | growth (LOX IMVI melanoma) | growth (SK-MEL-28 melanoma) | growth (DU-145 prostate) |
| --- | --- | --- | --- | --- | --- | --- | --- | --- | --- | --- | --- | --- | --- | --- | --- | --- | --- | --- | --- | --- |
| CC(=O)C1C(=O)C(=O)N(c2cccc([N+](=O)[O-])c2)C1=O (stereo not drawn) | 112% | 124% | 107% | 110% | 109% | 107% | 108% | 97.4% | 104% | 102% | 105% | 93.9% | 104% | 97.3% | 98.2% | 107% | 100% | 105% | 107% | – |
| CCOC(=O)/C(O)=C(\C=N\C(=S)Nc1ccc(Cl)c(Cl)c1)C(=O)OCC | 92.7% | 89.3% | 94.3% | 97.9% | 104% | 105% | 73.9% | 98.6% | 93.2% | 89.3% | 92.8% | 82% | 104% | 98.2% | 86.9% | 91.7% | 88.4% | 92.9% | 109% | – |
| COC(=O)C1=C(C)C(=O)CC1 | 96.1% | 137% | 102% | 143% | 111% | 135% | 109% | 110% | 105% | 121% | 98.3% | 94.4% | 104% | 115% | 96.2% | 110% | 100% | 118% | 110% | – |
| C(=C\c1ccncc1)/c1ccncc1 | – | 87.1% | 110% | – | 146% | 107% | 104% | 108% | 105% | 96.3% | 99% | 89.6% | 94.5% | 97.1% | – | 101% | 90.1% | 94.2% | 104% | 145% |
| CCOC(=O)C(COS(C)(=O)=O)(COS(C)(=O)=O)C(=O)OCC | 101% | 122% | 109% | 112% | 99% | 111% | 112% | 105% | 104% | 107% | 108% | 99.4% | 106% | 101% | 98.5% | 109% | 103% | 98.3% | 105% | – |
| O=C(c1cccc(C(=O)c2ccc3c4c(cccc24)C(=O)N(c2ccccc2)C3=O)c1)c1ccc2c3c(cccc13)C(=O)N(c1ccccc1)C2=O | 89.8% | 101% | 91.1% | 102% | 97.2% | 103% | 98.7% | 92% | 99.2% | 101% | 106% | 93.4% | 111% | 89.3% | 82.3% | 84.4% | 84.7% | 91.2% | 109% | – |
| N#C/C(=C\c1ccc(C#N)cc1)C(=O)c1ccccc1 | – | 109% | 104% | – | 104% | 107% | 96.8% | 97.7% | 95.7% | 95.7% | 104% | 77.8% | 93.4% | 94.3% | 87.6% | 106% | 92.8% | 98.8% | 121% | 107% |
| CC(=O)OCC1OC(n2cnc3c(=S)nc(N)[nH]c32)C(OC(C)=O)C1OC(C)=O (stereo not drawn) | – | 84.4% | 63.5% | – | 76.8% | 40% | 85.7% | – | – | 79.3% | 74.6% | 56% | 99.9% | 93.1% | 104% | 99.4% | 65.2% | 19.7% | 114% | 53.1% |
| O=C1C=C(c2ccccc2)C(O)(c2ccccc2)C1 (stereo not drawn) | 86.6% | 108% | 92.5% | 115% | 103% | 94.1% | 104% | 97.7% | 95.5% | 132% | 97.8% | 77.6% | 135% | 106% | 92.8% | 106% | 92.3% | 93.6% | 108% | – |
| Cc1cc(Cl)cc(Cc2cc(Cl)cc(C)c2O)c1O | – | -7.41% (active) | 1.11% (active) | 56.9% | 15% | 22.6% | 12.7% | 8.59% (active) | 14.2% | 12.4% | 98.1% | 19.3% | 17.3% | 8.37% (active) | -7.63% (active) | 6.88% (active) | 16.1% | 5.44% (active) | 22.6% | 30.5% |
| Clc1ccc(C(SCc2ccccc2)SCc2ccccc2)cc1 | 92.7% | 75.8% | 99.9% | 88% | 91% | 102% | 97.2% | 88.2% | 88.2% | 97.8% | 90.9% | 91.3% | 105% | 88.7% | 85.9% | 98.8% | 82.1% | 94.3% | 96.3% | – |
| NNC(=O)N/N=C1\C(=O)N(c2nccs2)C(=O)C(=O)C1c1nc2ccccc2s1 (stereo not drawn) | – | 98.7% | 90.4% | 106% | 96.3% | 109% | 106% | 68.9% | 105% | 116% | 94.1% | 81.8% | 101% | 80% | 82.6% | 96.5% | 90.5% | 96.3% | 112% | 103% |
| Oc1cc(O)c2c(c1)O[C@H](c1ccc(O)c(O)c1)[C@@H](O)C2 | 104% | 103% | 98.4% | 113% | – | 97.8% | 111% | 101% | 112% | 100% | 97.5% | 83.6% | 101% | 97.9% | 93.3% | 104% | 106% | 100% | 110% | – |
| O=C(NCc1ccccc1)/C(=C/c1ccccc1)NC(=O)c1ccccc1 | – | – | 92.6% | 93.7% | 100% | 106% | 115% | 81.1% | 101% | 106% | 92.9% | 98.1% | 97.1% | 93.4% | 88.5% | 97.5% | 93.5% | 98.3% | 117% | 111% |
